# Records with an inconclusive call do not appear. A number with no mark means an inactive call. The call rests on the fitted dose curve; in most records, active means well fitted cell-killing curve with a large enough effect in the repeat runs; inconclusive means weak or mixed curves, or effect the other way; inactive means no such curve, though single readings can be large or run the other way.
# Assay: qHTS assay to identify small molecule antagonists of the sonic hedgehog signaling (Shh) pathway - cell viability counter screen (AID 1259367); further: nearly all actives have a fitted effect of over 55% in size
# Settings: NIH/3T3 Gli1-Luc viability, CellTiter-Fluor, 24 h; series mostly up to 92.4 µM; viability change, negative = cytotoxic: at the top concentration
# Description: National Center for Advancing Translational Sciences [NCATS]
# NIH Chemical Genomics Center [NCGC]
# U.S. Environmental Protection Agency [EPA]
# National Institutes of Environmental Health Sciences [NIEHS]
# National Toxicology Program [NTP]
# U.S. Food and Drug Administration [FDA]
# The sonic hedgehog (Shh) pathway is essential for normal embryonic development. Dysregulation of the Shh pathway can cause severe developmental defects in organs. Therefore chemicals that interfere with the pathway are potential developmental toxicants. A cell line designated 3T3Gli1-Luc (DMB/OARSA/CFSAN/FDA, Laurel, MD), a NIH/3T3 derived clone containing stably integrated Gli1-Luc reporter is used to detect chemical interference of the Shh pathway, by changes in the expression of the firefly Luc gene under the control of the Gli1 transcriptional response element. This cell line was used to screen Tox21 libraries for identifying and prioritizing the potential developmental toxicants that interfere Shh pathway. Conditioned medium-stimulated mode was used to screen for chemicals inhibiting Shh signaling. The cytotoxicity of the compounds was tested in parallel by measuring the cell viability using CellTiter-Fluor assay system (Promega, Madison, WI) in the same wells.
# Tox21 Assay Protocol Summary:
# 3T3 Gli1-Luc cells were dispensed at 2,000 per well in 5uL of culture medium into white solid bottom 1536-well plates (Greiner Bio-One, Monroe, NC) using a Multidrop Combi (Thermo Scientific, Waltham, MA) dispenser. The assay plates were incubated at 37 C and 5% CO2 for 4hr, and then 23nL of compounds dissolved in DMSO and positive control were transferred using a Pintool station (Wako, San Diego, CA). The compound transfer was followed by the addition of 1ul conditioned medium or assay buffer using two separate tips of Flying Reagent Dispenser (FRD, Aurora Discovery, San Diego, CA). The assay plates were incubated at 37C and 5% CO2 for 24hr. For viability read, after 23hr of compound treatment, 1uL of CellTiter-Fluor reagent (Promega Corporation, Madison, WI) was added to each well of the assay plates using Flying Reagent Dispenser (FRD, Aurora Discovery, San Diego, CA) and incubated the assay plates at 37C for 1hr. The fluorescence signal was quantified using a ViewLux plate reader (Perkin Elmer, Shelton, CT).
# On the % scale 0 is the no-effect control and ±100 the full control effect.
row,Compound,"viability change, negative = cytotoxic"
1,COc1cc(OC)cc(OC)c1,3.78% [at 42.5 µM]
2,CC(O)C(CO)C(C)O (stereo not given),5.46%
3,CCNC(=O)C(C)OC(=O)Nc1ccccc1 (stereo not given),-0.726%
4,CN(C)CCc1c[nH]c2ccc(CS(=O)(=O)N3CCCC3)cc12,0.344% [at 42.5 µM]
5,CCCC(=O)C(CC)Sc1ccoc1C (stereo not given),-4.75%
6,O=C(O)P(=O)(O)O,-2.98% [at 42.5 µM]
7,CN(C)CCCN(C)C,4.7% [at 8.39 µM]
8,O=C(O)Cc1c(Cl)ccc(Cl)c1Cl,1.38%
9,C=CCN1CCc2nc(N)sc2CC1,0.0326% [at 42.5 µM]
10,CC(=O)O[C@@H]1CC2C3CCc4cc(OC(=O)c5ccccc5)ccc4C3CCC2(C)[C@H]1OC(C)=O (stereo not given in full),5.85% [at 42.5 µM]
11,CCN(CC)CC(=O)Oc1ccc(NC(C)=O)cc1,1.2% [at 42.5 µM]
12,N[C@H]1C(O)O[C@H](CO)[C@@H](O)[C@@H]1O (stereo not given in full),0.834% [at 42.5 µM]
13,CCCCCCCCCCCBr,-5.71% [at 42.5 µM]
14,O=S(=O)(O)c1cc(I)c(O)c2ncccc12,1.06% [at 42.5 µM]
15,CCCCCCCCS(=O)(=O)O,5.51%
16,CCCCOCCCC,4.29%
17,CNC(=O)c1c(I)c(NC(C)=O)c(I)c(C(=O)O)c1I,0.194% [at 42.5 µM]
18,CC1=C(O)C(=O)CO1,-4.64%
19,CCOC(=O)c1ccc(N(C)C)cc1,-0.159%
20,CCO[Si](CC(C)C)(OCC)OCC,-2.07%

row,Compound,"viability change, negative = cytotoxic"
1,C[C@]12C=CC(=O)C=C1[C@@H](F)C[C@@H]1[C@@H]2[C@@H](O)C[C@@]2(C)[C@H]1CC[C@]2(O)C(=O)CO,1.16% [at 42.5 µM]
2,CCCCc1ccc(Cl)cc1,-0.465%
3,CCCCCC(=O)CC,9.58%
4,C[C@@H]1CCC[C@H](C)N1CCCC(O)(c1ccccc1)c1ccccn1 (stereo not given in full),-2.66% [at 42.5 µM]
5,Cc1cc(=O)oc2cc(O[C@@H]3SC[C@@H](O)[C@H](O)[C@H]3O)ccc12,5.46% [at 42.5 µM]
6,O=C[C@@H](O)[C@H](O)[C@H](O)CO,0.297%
7,O=Cc1ccccc1S(=O)(=O)O,4.79%
8,C/C=C(\C)C(=O)OC/C=C(\C)CCC=C(C)C,-6.71%
9,C=C(C)C(=O)OCCOC1CC2CC1C1C=CCC21 (stereo not given),0.455%
10,COc1ccc2cc(CCC(C)=O)ccc2c1,2.75% [at 42.5 µM]
11,CCC(C)c1nccnc1OC (stereo not given),9.94%
12,CC(C)(C)OC(=O)c1ccccc1C(=O)O,9.06%
13,CC/C=C\CCOC(=O)c1ccccc1,0.755%
14,NC(=O)CC[C@@H](N)C(=O)O,0.553% [at 42.5 µM]
15,CCCCCCCOC(C)=O,0.377%
16,COc1cc(C(=O)NC2CCCNC2)cc(OC)c1OC (stereo not given),0.219% [at 42.5 µM]
17,N#CC1(N)CCCCC1,2.73%
18,CC(=O)Oc1ccc(C(C)=O)cc1,3.16%
19,COC(C)(C)CC(C)=O,1.17%
20,NS(=O)(=O)c1cc2c(cc1C(F)(F)F)NCNS2(=O)=O,4.15% [at 42.5 µM]

# From PubChem BioAssay (Tox21)
